# FEN1 inh – inhibitors of human flap endonuclease 1. Recombinant FEN1 flap cleavage, fluorescence, 15 min. 390,000 compounds, 0.35% hits. Potency, µM (doses to about 114 µM), inactives show at the highest dose activity change, negative = inhibition, hits mostly inhibitors; also: % is scaled to controls: 0 for no effect and ±100 for the full control effect; nearly all actives have a fitted effect of over 65% in size
#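 Reaction started by adding substrate (50 nM final) to 10 nM enzyme after 15 min room-temperature compound preincubation. Reads at 0 and 15 min, with data normalized and fitted to a four-parameter Hill equation.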
# WRN inhibitor – blocks human WRN helicase. WRN helicase unwinding, fluorescent forked duplex, kinetic. 360,000 compounds, 0.46% hits. Potency, µM (top dose mostly 114 µM), inactives show top-dose activity change, negative = inhibition, actives largely listed as inhibitors; also: % is scaled to controls: 0 for no effect and ±100 for the full control effect; nearly all actives have a fitted effect of over 55% in size
#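 Fluorescence dequenching readout, ex 525 nm/em 598 nm, kinetic mode: forked duplex DNA (100 nM final) with adjacent fluorophore and quencher unwound by WRN (20 nM final) with 2 mM ATP. Compound preincubation 15 min, room temperature.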
# Pol eta inh – blocks human DNA polymerase eta activity. 390,000 compounds, 1.2% hits. Potency, µM (titrated, usually from 114 µM), without a hit: top-dose activity change, negative = inhibition, most hits filed as inhibitors. Q9Y253. recombinant Pol eta, fluorescent DNA replication assay; also: % is scaled to controls: 0 for no effect and ±100 for the full control effect
#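 Fluorescent replication assay: 50 nM final substrate added after a 15 min room-temperature compound preincubation with 10 nM enzyme. Signal taken at 0 min and again at 10 min.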
# POLB inh – blocks human DNA polymerase beta activity | Potency, µM (top dose mostly 114 µM), for inactives: at the highest dose activity change, negative = inhibition, hits mostly inhibitors | AID 485314 | P06746 | Pol beta primer extension/strand displacement, fluorescence kinetic | 340,000 compounds, 1.3% hits; also: % is scaled to controls: 0 for no effect and ±100 for the full control effect
#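 Enzyme-only controls used 10 nM Pol beta; buffer lacking enzyme served as negative control. Compound preincubated 15 min, then 50 nM substrate added; 0 and 10 min reads at room temperature.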
# Pol kappa inh – blocks human DNA polymerase kappa activity; 400,000 compounds, 0.53% hits; Q9UBT6; purified Pol kappa, fluorescent DNA synthesis assay, 10 min; Potency, µM (doses to about 107 µM), without a hit: at the top dose activity, negative = inhibition, usual class: inhibitors; AID 588579; also: % is scaled to controls: 0 for no effect and ±100 for the full control effect
#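 First, compounds were pin-transferred onto 10 nM Pol kappa. After 15 min at room temperature, substrate was added to 50 nM final. Fluorescence was then measured kinetically at 0 and 10 min.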
# Pol iota inh – DNA polymerase iota (human) inhibition; Q9UNA4; Pol iota fluorescent replication assay, 10 min; Potency, µM (doses to about 115 µM), inactives show top-dose activity, negative = inhibition, hits mostly inhibitors; 390,000 compounds, 1% hits; AID 588590
#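 Fluorescent replication assay read twice, at 0 min and 10 min after adding 50 nM (final) substrate. Enzyme (10 nM) and compounds were first incubated 15 min at room temperature; enzyme-free buffer wells were negative controls.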
# * hit, by the source's call; ? = inconclusive; nt = not tested or not shown; [ ] = remark or other dose. Sampled rows, rich in hits. Any-hit rate of the full collection: about 2.4%. Calls follow the shape of the dose curve; as a rule, active = well fitted curve in the direction sought with a large enough effect; inconclusive = small, poorly fitted or top-dose-only effect, or another doubt; inactive = no such curve, though single readings can be large; an effect the other way counts as inactive or inconclusive. Potency is read from the fitted curve at half-maximal effect.
SMILES,FEN1 inh,WRN inhibitor,Pol eta inh,POLB inh,Pol kappa inh,Pol iota inh
N#C/C(=C\c1ccccc1OCc1ccc(C(=O)O)cc1)c1ccccc1,-17%,-11%,-8%,-1%,0%,5%
COCCCn1cnc2c(c1=O)c1nc3ccccc3nc1n2-c1ccc(C)cc1,-3%,-1%,-5%,35µM*,-11%,6%
COc1cc(OC)c(NC(=O)CCCn2nc(C)c3sc4ccccc4c3c2=O)cc1Cl,35µM*,nt,-18%,16µM*,?,?
COc1cc(/C=N/NC(=O)Cc2ccc(Br)cc2)cc(OC)c1O,6%,-5%,-16%,22µM*,-13%,61%
Cc1cccc(NC(=O)CSc2nnc(-c3ccco3)c(-c3ccco3)n2)c1C,?,32µM*,13µM*,22µM*,32µM*,2µM*
COC(=O)c1cc2oc3ccccc3c2n1CC(=O)Nc1ccc(Cl)cc1F,5%,nt,-11%,40%,10%,19%
COC(C)(C)[C@H](O)COc1c2ccoc2cc2oc(=O)ccc12,-2%,-6%,-4%,-24%,-20%,5%
Clc1nssc1=Nc1ccc(Br)cc1,-20%,40µM*,2%,49%,-5%,121%
O=c1cc(NCc2ccco2)[nH]c(=O)n1-c1ccc(Br)cc1,2%,-9%[11.6 µM],?,-27%,?,50µM*
O=C(CSc1ccccc1)Nc1nnc(COc2ccc(Cl)cc2)s1,-8%,?,?,20µM*,-25%,40%
COc1ccccc1-c1cc2nc(C)c(CCC(=O)Nc3ccc(Br)c(C)c3)c(C)n2n1,-21%,nt,-16%,-3%,-20%,9%
CCCCCCCCCCCCCCCCOC(=O)N1CCN(/[N+]([O-])=N/Oc2ccc([N+](=O)[O-])cc2[N+](C)=O)CC1,8%,nt,nt,nt,8%,?
NC(=O)CC[C@@H]1NC(=O)[C@H](CO)NC(=O)c2cc([N+](=O)[O-])cc(I)c2NCCC[C@@H](C(N)=O)NC(=O)[C@H](Cc2ccc(O)cc2)NC1=O,-10%,-19%,89µM*,0%,-12%,?
Cc1cc(/C=N/NC(=O)C(O)(c2ccccc2)c2ccccc2)c(C)n1-c1ccc(C(=O)O)cc1,-14%,1%[11.6 µM],79µM*,?,-22%,?
Cc1ccc(NC(=O)CN2C(=O)c3ccccc3Sc3ccc(C(=O)N4CCOCC4)cc32)cc1C,-19%,nt,?,-23%,-7%[60.1 µM],-22%
O=S(=O)(/N=S1\CC=CCN1S(=O)(=O)c1ccccc1)c1ccccc1 (stereo unspecified),?,8.9µM*,-12%,nt,-8%,28µM*
COc1ccc(N2CCN(C(=O)c3ccc(-c4nc(COc5ccccc5)c(C)o4)cc3)CC2)cc1,-10%,nt,-1%,19%,-9%,-17%
Cc1cc(Nc2cccc(C)c2C)n2cnnc2n1,0%,nt,9%,0%,5%,-5%
CCNc1cc(N2CCN(C3CCCCC3)CC2)c2noc3c2c1C(=O)c1ccccc1-3,6%,nt,5%,17%,-9%,42%
Cc1ccc(NC(=O)Cn2c(=O)n(CCC(=O)NCc3ccc4c(c3)OCO4)c(=O)c3sccc32)c(C)c1,-4%,nt,-24%,?,-23%,10%
Cc1cc2cc3c(=O)[nH]c(=O)cc-3n(CC(O)C(O)C(O)CO)c2cc1C (stereo unspecified),nt,56µM*,?,nt,nt,nt
COc1cc2nc(NC3CCN(Cc4ccccc4)CC3)nc(N3CCCN(C)CC3)c2cc1OC,?,nt,nt,nt,1%,6%
COc1ccc2nc(/C(C#N)=C\c3ccc(Oc4ccc([N+](=O)[O-])cn4)cc3)[nH]c2c1,6%,-21%,?,-11%,-5%,57%
O=S(=O)(Nc1ncccn1)c1cc(Cl)ccc1Cl,4%,2%,-6%,34%,-6%,111%
Nc1nc(N)c2c(OCc3ccc(C(F)(F)F)cc3)cccc2n1,-11%,nt,nt,nt,-3%,17%
SMILES,FEN1 inh,WRN inhibitor,Pol eta inh,POLB inh,Pol kappa inh,Pol iota inh
COC/C=C/C1=CC2=CC(=O)C(C)(OC(=O)c3ccco3)C(=O)C2=CO1 (stereo unspecified),nt,nt,nt,28µM*,nt,nt
COc1cc(/C=N\Nc2nncn2N)ccc1OC(C)=O,-13%,0%[11.6 µM],-10%,17%,-27%,7.1µM*
O=C(CN1CCN(Cc2ccccc2Cl)C1=O)NCc1ccccc1Cl,10%,nt,-11%,2%,-25%,11%
Cn1c(=O)oc2cc(S(=O)(=O)N3CCCC(C(=O)NCCc4ccc(Cl)cc4)C3)ccc21 (stereo unspecified),2%,nt,-11%,-11%,-4%,28%
Cc1cc(C)cc(OCC(=O)Nc2ccc(-n3cnnn3)cc2)c1,-1%,-6%,-12%,nt,2%,32µM*
CCOc1ccc(-n2c(SCc3ccccc3)nc3c([nH]c4ccccc43)c2=O)cc1,-8%,nt,-3%,-1%,-1%[60.1 µM],-18%
CCOc1cccc(/C(O)=C2/C(=O)C(=O)N(CCOC)C2c2ccco2)c1 (stereo unspecified),7%,3%,?,79µM*,-12%,?
N#Cc1cccc(N=c2ssnc2Cl)c1,2%,25µM*,-17%,1%,-4%,70%
O=C(CSc1cccc(C(F)(F)F)c1)NC(=O)NCc1ccco1,-19%,?,-25%,?,?,?
COc1cc(C2C(C#N)=C(N)Oc3cc(O)ccc32)cc2c1OCO2 (stereo unspecified),-9%,-7%,-7%,15%,-12%,0%
CC(/C=N/n1c(-c2ccc(Cl)cc2)n[nH]c1=S)=C\c1ccco1,-13%,-12%[11.6 µM],18µM*,?,?,?
COc1cc2nc(N3CCCCC3)nc(NC3CCN(Cc4ccccc4)CC3)c2cc1OC,40µM*,nt,nt,nt,9%,15%
COc1ccccc1N1CCN(CCCNC(=O)c2cnn(-c3ccccc3)c2C2CCN(C(=O)OC(C)(C)C)CC2)CC1,-8%,nt,-15%,10%,-5%,15%
Cc1ccc2c(=O)cc(C(=O)Nc3sc4c(c3C(N)=O)CCCC4)oc2c1,7%,nt,6%,23%,20%,-2%
CC1=C(c2ccc(C)c(C)c2)S(=O)(=O)N(Cc2ccc(C(=O)NC(C)c3ccccc3)cc2)C1=O (stereo unspecified),12%,nt,nt,3%,-16%,5%
Cc1nn2c(-c3cccc(NC(=O)CN4CCOCC4)c3)nnc2c2ccccc12,?,-5%[11.6 µM],?,nt,1%[60.1 µM],40µM*
COc1ccc(SCC(CC(C)C)N2CCN(C)CCC2=O)cc1 (stereo unspecified),-7%,nt,nt,nt,-17%,5%
COc1cccc(OC)c1-c1nn2c(-c3cc(-c4ccccc4)n[nH]3)nnc2s1,28µM*,40µM*,6.3µM*,?,28µM*,28µM*
Cc1ccc(-n2c(SCC(=O)Nc3ccc4c5c(cccc35)CC4)nc(O)c(C)c2=O)cc1,-3%,-23%,-19%,16%,-4%,-8%
COc1ccccc1C(=O)NC1(C(F)(F)F)NC(=O)N(CCc2ccccc2)C1=O (stereo unspecified),-9%,nt,-8%,4%,-9%,79µM*

# High-throughput results deposited in PubChem by National Center for Advancing Translational Sciences (NCATS).
